Laboratory results from PubChem BioAssay (NCI).
This is part of a sample that, as a whole, favours compounds with a hit. Of some 79,000 tested, about 15% had one in any assay. A number with no mark means an inactive call. Activity calls are given as the source filed them. Rule as the data show it: active = growth inhibition above about 70%; inactive = the rest.

Test: NCI Yeast Anticancer Drug Screen. Data for the mlh1 strain (AID 171);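 also: 0% = growth of vehicle-treated control cultures of the same strain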
Details: S. cerevisiae mlh1 strain growth inhibition, hits give high values
Procedure: Growth inhibition of yeast strains with defined genetic alterations is measured as a screen for potential anti-cancer activity. Selected strains with alterations in DNA damage repair or cell cycle control were exposed to compounds and growth inhibition was measured relative to vehicle treated controls. The strain used in this assay is mlh1

SMILES	growth inhibition (at 1.2 µM)	growth inhibition (at 3.7 µM)	growth inhibition (at 11.0 µM)	growth inhibition (at 33.0 µM)	growth inhibition (at 100.0 µM)
Cc1ccc(Cl)cc1NC(=O)OCCN(C)C(=O)Nc1cc(Cl)ccc1C	-24%	-36%	-33%	-30%	11%
O=[n+]1c2ccccc2n([O-])c2cc(Br)ccc21	-3%	19%	61%	99% (active)	98% (active)
COc1ccc2c(c1)n([O-])c1ccccc1[n+]2=O	0%	3%	12%	38%	90% (active)
C/C=C/SC(=Nc1ccccc1)Nc1ccccc1	-4%	-3%	-6%	-5%	98% (active)
CCOC(=O)C(C(=O)OCC)=P(c1ccccc1)(c1ccccc1)c1ccccc1	1%	-2%	0%	1%	92% (active)
CS(=O)(=O)SCc1ccc([N+](=O)[O-])cc1	6%	14%	70% (active)	99% (active)	97% (active)
C=C(Cl)COC(=O)Nc1cccc(Cl)c1	-6%	-1%	1%	36%	97% (active)
Cn1c(-c2ccc(/C=N\N3CCN(/N=C/c4ccc(-c5c[n+]6ccccc6n5C)cc4)CC3)cc2)c[n+]2ccccc12	-17%	-13%	3%	57%	90% (active)
